Experimental data taken from publication PMC7862700, “An all-to-all approach to the identification of sequence-specific readers for epigenetic DNA modifications on cytosine”.

These sequences were tested against CRX (Homo sapiens, UniProt O43186 1-299) (assay: DAPPL (digital affinity profiling via proximity ligation, sequencing); 10 mM Tris-HCl pH 7.5, 50 mM NaCl, 1 mM DTT, 4% glycerol, room temperature, 30 min; GST-TFs on glutathione beads, 16-mer random dsDNA library, 0.1% formaldehyde crosslink after washing; high values mean tight binding). Settings: protein: recombinant; tags: N-terminal GST; dsDNA, one strand shown.
In short: (§1)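 In yeast, human transcription factors were expressed with a GST fusion, then pulled down on glutathione beads and given DNA barcodes. Pooled with a tag-only sample, they were exposed to 200 nmole of a 16-mer random double-stranded DNA library (Tris/NaCl/DTT/glycerol buffer, room temperature, 30 min), washed, crosslinked with 0.1% formaldehyde, proximity-ligated using BsaI/T4 ligase for 1 h at 37 °C, PCR-amplified and read on an Illumina NextSeq500. Each hexamer's frequency of reads for a factor, divided by the matching frequency for the tag-only sample, gives the binding signal.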

CRX, sequence (O43186 whole entry, the tested form may be a part): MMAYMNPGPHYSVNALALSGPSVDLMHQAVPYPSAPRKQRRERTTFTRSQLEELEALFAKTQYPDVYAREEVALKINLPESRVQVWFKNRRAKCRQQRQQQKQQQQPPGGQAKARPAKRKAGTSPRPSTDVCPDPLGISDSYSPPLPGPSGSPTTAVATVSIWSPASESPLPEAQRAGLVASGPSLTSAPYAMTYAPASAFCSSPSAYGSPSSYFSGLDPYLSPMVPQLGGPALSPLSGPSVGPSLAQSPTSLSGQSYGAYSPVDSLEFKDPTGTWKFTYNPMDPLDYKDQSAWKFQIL

Sequence	binding signal
TAGAGG	1.02 fold enrichment (6-mer frequency, TF over GST control)
TAGCCG	1.05 fold enrichment (6-mer frequency, TF over GST control)
TAAGGA	1.22 fold enrichment (6-mer frequency, TF over GST control)
AGCCGA	1.08 fold enrichment (6-mer frequency, TF over GST control)
GGATTG	1.12 fold enrichment (6-mer frequency, TF over GST control)
GGATGA	1.11 fold enrichment (6-mer frequency, TF over GST control)
AGGATA	1.14 fold enrichment (6-mer frequency, TF over GST control)
TAAGTG	1.14 fold enrichment (6-mer frequency, TF over GST control)
GCGGAT	1.2 fold enrichment (6-mer frequency, TF over GST control)
ATTGGA	1.03 fold enrichment (6-mer frequency, TF over GST control)
GATCAG	1.08 fold enrichment (6-mer frequency, TF over GST control)
ATCAGG	1.04 fold enrichment (6-mer frequency, TF over GST control)
AGTCTT	1.02 fold enrichment (6-mer frequency, TF over GST control)
GCGTAA	1.03 fold enrichment (6-mer frequency, TF over GST control)
AAGCCG	1.42 fold enrichment (6-mer frequency, TF over GST control)
GTTTAG	1 fold enrichment (6-mer frequency, TF over GST control)

Each sequence was assayed against T1, ERF (Homo sapiens, UniProt P50548 1-548) in the same assay as above. Settings: protein: recombinant; tags: N-terminal GST; dsDNA, one strand shown.
T1 sequence: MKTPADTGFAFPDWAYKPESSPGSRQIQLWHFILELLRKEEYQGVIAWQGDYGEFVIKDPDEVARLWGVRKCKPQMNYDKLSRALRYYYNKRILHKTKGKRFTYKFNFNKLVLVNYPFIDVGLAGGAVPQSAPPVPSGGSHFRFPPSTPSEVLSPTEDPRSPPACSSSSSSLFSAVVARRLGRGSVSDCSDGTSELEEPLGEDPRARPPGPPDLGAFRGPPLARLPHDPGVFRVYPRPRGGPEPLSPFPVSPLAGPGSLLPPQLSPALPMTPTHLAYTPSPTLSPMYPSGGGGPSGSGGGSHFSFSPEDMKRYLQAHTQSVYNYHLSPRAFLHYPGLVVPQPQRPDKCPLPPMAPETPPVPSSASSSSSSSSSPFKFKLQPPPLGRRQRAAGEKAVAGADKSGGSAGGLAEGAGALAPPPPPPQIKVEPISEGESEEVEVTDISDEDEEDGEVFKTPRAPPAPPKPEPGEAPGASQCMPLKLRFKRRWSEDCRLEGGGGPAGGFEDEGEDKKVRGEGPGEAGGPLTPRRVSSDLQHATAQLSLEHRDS
In short: as §1

Sequence	binding signal
GAAAGG	1 fold enrichment (6-mer frequency, TF over GST control)
TGTCGC	1.04 fold enrichment (6-mer frequency, TF over GST control)
TACGGG	1.08 fold enrichment (6-mer frequency, TF over GST control)
AGTCTT	1.01 fold enrichment (6-mer frequency, TF over GST control)

Each sequence was assayed against T2, SPDEF (Homo sapiens, UniProt O95238 1-335) in the same assay as above. Settings: protein: recombinant; tags: N-terminal GST; dsDNA, one strand shown.
T2 sequence: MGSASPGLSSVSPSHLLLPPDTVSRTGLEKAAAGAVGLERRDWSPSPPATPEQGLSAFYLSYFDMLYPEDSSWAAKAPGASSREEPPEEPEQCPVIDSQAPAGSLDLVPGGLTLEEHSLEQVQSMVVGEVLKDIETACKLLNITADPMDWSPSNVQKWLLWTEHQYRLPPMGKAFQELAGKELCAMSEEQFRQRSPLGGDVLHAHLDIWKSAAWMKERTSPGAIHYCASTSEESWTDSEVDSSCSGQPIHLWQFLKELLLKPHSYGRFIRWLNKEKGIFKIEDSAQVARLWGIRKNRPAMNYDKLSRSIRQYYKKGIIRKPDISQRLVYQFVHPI
In short: as §1

Sequence	binding signal
GGTTGT	1.03 fold enrichment (6-mer frequency, TF over GST control)
GGATGA	1.11 fold enrichment (6-mer frequency, TF over GST control)
AGGATA	1.31 fold enrichment (6-mer frequency, TF over GST control)
ACCGGT	1.02 fold enrichment (6-mer frequency, TF over GST control)
GCGGAT	1.25 fold enrichment (6-mer frequency, TF over GST control)
CGCGGA	1.03 fold enrichment (6-mer frequency, TF over GST control)

Each sequence was assayed against T3, ETV7 (Homo sapiens, UniProt Q9Y603 1-341) in the same assay as above. Settings: protein: recombinant; tags: N-terminal GST; dsDNA, one strand shown.
T3 sequence: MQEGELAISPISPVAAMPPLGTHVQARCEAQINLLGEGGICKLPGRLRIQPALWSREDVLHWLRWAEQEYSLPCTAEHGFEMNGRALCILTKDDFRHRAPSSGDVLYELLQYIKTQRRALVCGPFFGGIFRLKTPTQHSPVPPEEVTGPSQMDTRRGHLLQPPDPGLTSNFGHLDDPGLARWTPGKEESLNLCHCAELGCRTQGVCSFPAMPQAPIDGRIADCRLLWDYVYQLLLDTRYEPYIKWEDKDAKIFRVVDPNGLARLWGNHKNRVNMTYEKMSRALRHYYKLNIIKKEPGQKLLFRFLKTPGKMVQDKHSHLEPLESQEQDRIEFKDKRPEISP
In short: as §1

Sequence	binding signal
GAAAGG	1.02 fold enrichment (6-mer frequency, TF over GST control)
GGATGA	1.06 fold enrichment (6-mer frequency, TF over GST control)
AAGCCG	1.05 fold enrichment (6-mer frequency, TF over GST control)

What follows are sequences tested against T4, ELF5 (Homo sapiens, UniProt Q9UKW6-2 1-255) in the same assay as above. Settings: protein: recombinant; tags: N-terminal GST; dsDNA, one strand shown.
T4 sequence: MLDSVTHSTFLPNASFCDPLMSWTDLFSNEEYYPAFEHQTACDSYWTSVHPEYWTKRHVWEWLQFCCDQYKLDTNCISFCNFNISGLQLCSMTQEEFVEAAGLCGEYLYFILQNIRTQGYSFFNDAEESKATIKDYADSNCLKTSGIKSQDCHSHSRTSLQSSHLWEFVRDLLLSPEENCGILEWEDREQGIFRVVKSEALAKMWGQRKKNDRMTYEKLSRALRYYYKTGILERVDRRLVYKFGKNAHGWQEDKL
In short: as §1

Sequence	binding signal
ACAAGG	1.14 fold enrichment (6-mer frequency, TF over GST control)
TAAGGA	1.32 fold enrichment (6-mer frequency, TF over GST control)
GGATGA	1.11 fold enrichment (6-mer frequency, TF over GST control)
AGGATA	1.17 fold enrichment (6-mer frequency, TF over GST control)
TGTCGC	1.04 fold enrichment (6-mer frequency, TF over GST control)
CGCGGA	1.03 fold enrichment (6-mer frequency, TF over GST control)
AGTCTT	1.08 fold enrichment (6-mer frequency, TF over GST control)

These sequences were tested against T5, ETV3 (Homo sapiens, UniProt P41162-2 1-143) in the same assay as above. Settings: protein: recombinant; tags: N-terminal GST; dsDNA, one strand shown.
T5 sequence: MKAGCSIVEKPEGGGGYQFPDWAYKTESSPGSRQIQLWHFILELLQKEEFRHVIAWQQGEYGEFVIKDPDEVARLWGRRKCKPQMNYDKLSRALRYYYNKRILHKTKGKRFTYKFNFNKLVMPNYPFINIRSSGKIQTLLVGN
In short: as §1

Sequence	binding signal
CAACAG	1.02 fold enrichment (6-mer frequency, TF over GST control)
GGATGA	1.03 fold enrichment (6-mer frequency, TF over GST control)
AGGATA	1.06 fold enrichment (6-mer frequency, TF over GST control)
CGCGGA	1.01 fold enrichment (6-mer frequency, TF over GST control)
